Our source for the INHIBITION values is ChEMBL document CHEMBL4513216, “Probing the Open Global Health Chemical Diversity Library for Multistage-Active Starting Points for Next-Generation Antimalarials” (ACS Infect Dis, 2020).

Hit rate of the full screen: of about 69,000 compounds, about 8,600 (12%) showed an effect of 50% or more. Shown is part of a subset that was picked to be rich in strong results.

The subject of this assay is Plasmodium berghei. Briefly: Screen against P. berghei liver stage (PbLuc), transformed with Luciferase, at 10uM. The settings on record: tested at 10 uM. The assay is classed as functional, HepG2.
Turning to `CCC(=O)N1CCC(Cc2cc(Nc3ncccn3)ncn2)CC1`, the INHIBITION worked out at 49.6%. The value for `O=S(=O)(c1cnccc1N1CCN(CCO)CC1)N1CCCCC1` was 8.38%; that for `CC(C)(C)NC(=O)CN1CCCN(Cc2cc(C#N)ccc2F)CC1` was -24.9%. Take `O=c1c(NCCNCCO)c(N2CCN(Cc3ccccc3)CC2)c1=O`: the INHIBITION was determined as 28.3%. Then `Cc1ccccc1OCCN1CCCC1CS(N)(=O)=O` (stereo not drawn), with -55.2%. Then `CSc1nnc(CC2CCN(C(=O)COc3cccnc3)CC2)n1C`, with 73%.

Take `Cc1cc2c(cc1Cl)C=CC1(CCN(CC(=O)N3CCOCC3)CC1)O2`: the INHIBITION came out at 15.1%. Then `O=C(c1cccc2c1OCCO2)N1CCCC1c1noc(C2CC2)n1` (stereo not drawn), with 2.3%; and `Cc1cc(C)nc(Nc2cccc(C3CCCN(S(C)(=O)=O)C3)n2)n1` (stereo not drawn), with 44.8%; and `COCC(=O)N1C[C@H]2CCCC(OCc3cccnc3)[C@H]2C1` (stereo partly drawn), with -3.52%. Turning to `CCc1ccc(O)c(C(=O)N2CCN(CC(=O)N(C)C)CC2)c1`, the INHIBITION worked out at 47.7%. Then `COCC(=O)NCCc1nc(N(C)C)ncc1-c1ccncc1`, with 14.325%; and `N#Cc1cccc(N2CC3(CCN(C(=O)c4cccnc4)C3)CC2=O)c1` (stereo not drawn), with 19.9%; and `CC(C)n1c(C2CCCN(Cc3ccnn3C)C2)nc2ccccc21` (stereo not drawn), with 23.9%. Then `O=C(CCN1CCCCC1)Nc1c2c(cc3c1CCC3)CCC2`, with 18.8%; and `Cc1nc(C2CCN(C(=O)CO)CC2)cc(N2CCOCC2)n1`, with 36.8%. The value for `O=C(c1ccoc1)N1CC[C@@H]2O[C@@H](COCCN3CCCC3)CC[C@@H]21` was 31.1%.

In the case of `COCC(=O)N1CCC(C(=O)c2cc(C)cnc2N)CC1`, the INHIBITION stood at 58.1%. With `COCCC(=O)N1CCC2(CN(Cc3cccc(F)c3)C2)C1`, the INHIBITION amounted to 4.27%. The value for `Cc1nnc([C@@]23CCO[C@@H]2CCN(S(=O)(=O)c2cccnc2)C3)o1` was -1.36%. Then `COC[C@]1(O)CCN(C2CCN(c3ccc(OC)cc3)CC2)CC1(C)C`, with 23.9%; and `CNC(=O)[C@@H](CC(C)C)N1CCC[C@H]1C(=O)N(C)Cc1ccccc1`, with 25.3%.

With `Cc1[nH]ccc1C(=O)N1CCCN1C(=O)OC(C)(C)C`, the INHIBITION stood at 14.3%. The value for `Cc1ccc(CCc2nc(C3CCOC3)no2)o1` (stereo not drawn) was 29%. Turning to `CCc1cnc(CN2CCC(N(C)Cc3noc(C4CC4)n3)C2)o1` (stereo not drawn), the INHIBITION was 23.4%. The value for `O=C(Cc1cccnc1)NCCSc1ccccc1F` was -11.6%; that for `CCc1nnc(C(C)N2CCc3cncnc3C2)o1` (stereo not drawn) was 2.43%; that for `Cn1c(=O)n(C)c2nc(Cl)c(CC(=O)c3ccc(F)cc3)n2c1=O` was 48.3%. Then `CCN(CC)CC(=O)N1CCN(CCCc2ccncc2)CC1`, with 66.5%. The value for `CSCCC(NC(N)=O)C(=O)Nc1ccc(-n2cccn2)nc1` (stereo not drawn) was 1.79%; that for `CSCC[C@H](NC(C)=O)C(=O)N(C)Cc1ccc(-n2cccn2)cc1` was 54.4%. For `O=S(=O)(c1cccs1)N1Cc2nc(CN3CCCC3)oc2C1`, the INHIBITION worked out at 67.5%. Take `CSCc1noc(-c2ccc(C)c(N3CCNC3=O)c2)n1`: the INHIBITION came to 9.52%. The value for `O=S1(=O)C[C@@H]2[C@H](C1)N(Cc1cc(Cl)cc(Cl)c1)CCN2CC1CC1` was 25.4%; that for `COc1ccc(S(=O)(=O)NC2(CC(N)=O)CCC2)cc1` was 42.7%; that for `N#Cc1ccccc1CN1CCC2(CC1)CC(c1ccccc1)C(=O)N2` (stereo not drawn) was 62.8%. With `CC1CCCN(C(=O)CCc2cccnc2)C1` (stereo not drawn), the INHIBITION came to 20.9%. The value for `N#CC(NC(=O)CCCOc1cccnc1)c1ccc(F)cc1F` (stereo not drawn) was 66.9%; that for `Cc1nc(C(=O)N2CCCC2c2cncc(CN3CCCC3)n2)co1` (stereo not drawn) was -33.6%; that for `CC(C)NC(=O)c1cc(-c2ccc(S(C)(=O)=O)cc2)nc2c1cnn2C` was 24.2%. The value for `COC(=O)C(CNC(=O)Nc1nncs1)Cc1cccc(C)c1` (stereo not drawn) was 76.8%; that for `NS(=O)(=O)CC1CCN(c2ncccc2C(F)(F)F)CC1` was 20.6%. The value for `Fc1cnc(N2CCCn3c(CN4CCOCC4)nnc3C2)nc1` was -16.9%. For the molecule `COC(=O)CN(C(=O)c1ccc(Cl)cn1)c1cccc(F)c1`, the INHIBITION is 33.1%. The value for `Cc1nc(NC(=O)CN2CCOC(Cn3cccn3)C2)sc1C` (stereo not drawn) was 60.4%. Then `CCN(CC)CC(=O)N1CCN(CCc2ccncc2)CC1`, with 52.6%; and `CN1C[C@H]2CNC[C@@]2(C(=O)NC2CCN(c3ncccc3C#N)CC2)C1`, with 36.6%; and `Cc1cc(C)n(CCC2CC(=O)Nc3cc4[nH]ncc4cc32)n1` (stereo not drawn), with 0.991%.

In the case of `Cn1ccnc1CN1CCC2(CC(=O)N(c3ccc4c(c3)OCO4)C2)C1` (stereo not drawn), the INHIBITION is 4.27%.

As for `O=C(O)CNc1cc(-c2cc(C3CC3)ncn2)c2cc[nH]c2n1`, the INHIBITION is on record as 19.5%. The value for `O=C(N1CCOCC1)N1CCN(c2ccc(Cl)nn2)C(=O)C1` was 24.2%; that for `c1cnc(N2CCCC(NCc3ccc(-n4ccnc4)cc3)C2)nc1` (stereo not drawn) was 60.4%; that for `CCC1(CO)CCCN(c2ncccc2C#N)C1` (stereo not drawn) was 5.14%.

`COCCN1CCC(CNC(=O)Nc2ccc(-c3ccccc3)cc2)C1` (stereo not drawn): the INHIBITION is reported as 42.5%. The value for `CC(NC(=O)C1=NN(C)C(=O)CC1)c1ccc(Cl)cc1` (stereo not drawn) was 20.9%.

Turning to `c1cncc(CN2CCCC3(COCCN(c4cnccn4)C3)C2)c1` (stereo not drawn), the INHIBITION worked out at 12.7%. The value for `Cc1cnc(C(=O)NCC2CCOc3ccccc3C2)cn1` (stereo not drawn) was 24.4%.

For the molecule `CS(=O)(=O)c1cc(Cl)cnc1C1CCN(C(=O)C2CC2)CC1`, the INHIBITION is on record as 15.49%.

In the case of `COc1ccc(-n2cnnc2SCC(C)(C)O)cn1`, the INHIBITION is 1.28%. For the molecule `O=C(COc1ccccc1Br)N1CCOc2ccncc21`, the INHIBITION amounted to 9.35%. Then `O=C(NCc1ccc(CN2CCCC2)cc1)NC1(CO)CCCC1`, with 62.8%; and `Cc1cc(Br)oc1C(=O)N1CCCN(CC(N)=O)CC1`, with 30.3%; and `O=C(NCc1ccco1)[C@H]1CC[C@@H]2[C@@H](CCN2Cc2nccs2)O1`, with -30.1%.

Turning to `COc1cccc(CCN2C[C@H]3CCNCC[C@H]3S2(=O)=O)c1`, the INHIBITION stood at 24.6%. Then `CC1c2ncc(Cn3cncn3)n2CCN1C1CCOCC1` (stereo not drawn), with 2.01%; and `NC(=O)Cn1cc(NC(=O)N2CCSCC2)cn1`, with -15%; and `Cc1ccc(-c2csc3c(=O)[nH]c(N4CCCC(C(=O)O)C4)nc23)cc1` (stereo not drawn), with 32.8%. The value for `Cc1cc(CN(C)C(C(=O)O)c2cccc(C(F)(F)F)c2)on1` (stereo not drawn) was -21.2%; that for `CNc1nc2cn(C3CCCC3)c(=O)c-2c[nH]1` was -24.5%.

Consider `COc1cc(C)ccc1OCc1nc(C(=O)N2CCCO2)co1`, for which the INHIBITION stood at 67.5%. The value for `CC(C)CN(CC(O)c1ccc(F)cc1)C(=O)c1cc[nH]n1` (stereo not drawn) was 39.5%; that for `CC(C)c1nccn1-c1cccc(C2CCCN2S(=O)(=O)N(C)C)n1` (stereo not drawn) was 21.9%. The value for `O=C(c1cnccn1)N1CCCC(Cc2ccccn2)C1` (stereo not drawn) was 31.8%; that for `O=C(c1ccc(S(=O)(=O)N2CCNCC2)cc1)N1CCCC(O)C1` (stereo not drawn) was 13.3%. Turning to `Clc1ccc(OCCc2cc(C3CCN(c4ncccn4)C3)n[nH]2)cc1` (stereo not drawn), the INHIBITION stood at 36.22%. The value for `O=C1CCC2(CCC(NCc3cccnc3)CC2)N1Cc1ccccc1` (stereo not drawn) was 48.2%; that for `COc1ccc(-n2ccc(C(=O)NCCN3CCCC(C)C3)n2)cc1` (stereo not drawn) was 62.1%. The value for `O=C(CCc1cccnc1)N1CCC(c2cnccn2)CC1` was 15.9%. Then `COc1cccc(CNc2cnn(C)c(=O)c2Cl)c1`, with 49.6%; and `CCOc1c(CNCCCn2ccnc2)cc(Cl)cc1OC`, with -9.2%.

With `COc1c(CNCCNC(=O)c2ccc(C)c(F)c2)c(C)nn1C`, the INHIBITION is listed as 11.2%. The value for `CN(C)CCCNC(=O)c1cnc(Cc2ccc(F)cc2)s1` was 73.1%; that for `COCC(=O)N1CCC2(CC1)CC(OC)c1ccc(F)cc12` (stereo not drawn) was 42.1%. The value for `CCN(Cc1ccncc1)C(=O)c1cc(C)c(C)c(S(N)(=O)=O)c1` was 52.8%.

Turning to `CN(Cc1cccs1)C(=O)CN(C)C1CCc2ccccc21` (stereo not drawn), the INHIBITION stood at 47.4%. Take `CCOc1nnc(CN(CC)CC(=O)NC(C)C)s1`: the INHIBITION worked out at 39.9%. The value for `CC(C)C1CN(C(=O)c2ccc(C(N)=O)cc2)CCS1` (stereo not drawn) was 0.139%.

Turning to `Cc1nc(CN2CCC(c3cc(N4CCCC4)ncn3)CC2)cs1`, the INHIBITION worked out at -37.9%.

For `CCOC(=O)N1C[C@@H]2CC[C@H]1CN(Cc1ccccc1)C2`, the INHIBITION is 12.8%.

Consider `CN1CC(=O)N(c2cccc(F)c2)CC12CCN(Cc1cncn1C)C2` (stereo not drawn), for which the INHIBITION is -15.7%.

As to `O=C(CCn1nc(C(F)(F)F)c(Br)c1C1CC1)NN1CCOCC1`, the INHIBITION is -25.5%. The value for `COc1cn(CC(=O)N2CCC(c3ccccc3)CC2)c(C)cc1=O` was 12.4%; that for `CCOc1ccc(CNC(=O)N(C)CC(C)(C)O)cc1C` was 62.8%. The value for `CC(Cc1cn(CCc2nc(N)cc(O)n2)nn1)c1ccccc1` (stereo not drawn) was 24.9%; that for `NC(=O)C1(CNC(=O)CCc2ccc(Cl)s2)CCOCC1` was 13.8%. The value for `Cc1ccnn1CCNC(=O)c1cnc(N(C)C)nc1` was -43.452%.

With `CCCN1CC[C@@H]2OC[C@H](C(=O)Nc3cccnc3)C[C@@H]2C1`, the INHIBITION worked out at 59.9%. Then `COC1CCN(C(=O)c2ccccc2NCc2cccnc2)CC1`, with -30%; and `Cc1ccoc1C(=O)N1Cc2c(CN3CCCCC3)nn(C)c2C1`, with 3.69%; and `CN(C)c1cc(CNC(=O)c2ccc(Br)cc2F)ccn1`, with 16.8%. `CCCN(CCC)c1ncc(S(=O)(=O)c2ccc(C)cc2)c(N)n1`: the INHIBITION is recorded as 20.4%. Take `CN(CC1(O)CCN(c2ccccn2)C1)C(=O)Cc1ccsc1` (stereo not drawn): the INHIBITION turned out to be 46%. As to `CCOC(=O)c1nc(COc2c(C)occc2=O)no1`, the INHIBITION is listed as 41.7%.
